Measurements published in PubChem BioAssay.
Several values for one entry are separate records, joined by “and”; a condition that tells them apart may be missing. Equal values may be shown once.

System: Neuregulin-1 EGF-like domain
Test: binders of neuregulin-1 EGF-like domain, primary screen, biochemical, small-molecule microarray, 635 nm fluorescence (AID 1081);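 further: binding of the protein to compounds printed on small-molecule microarray slides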
Conditions: small-molecule microarray binding, higher = more signal

Compound	composite z-score
C=CCN(CCCC)C(=O)C1N(c2ccc(CCO)cc2)C(=O)C2C(C(=O)O)C3C=CC21O3 (stereo not given)	-0.493 and 0.201
COC(=O)C1=C(C)N(Cc2ccccc2)C2=C3C(=O)N(c4ccccc4)C(=O)[C@@H]3[C@@](O)(C(=O)OC)C(=O)N2[C@@H]1c1ccccc1	1.02 and 0.99
CCC[C@@H]1C[C@@]1(CCC)[C@@H](NC(=O)c1ccc(-c2ccccc2)cc1)c1cccc(Cl)c1	-0.62 and 1.11
C=CCN(C(=O)C(c1cccs1)N(C(=O)/C=C\C(=O)O)c1ccc(CCO)cc1)C(C)(C)C (stereo not given)	0.71 and 1.3
C=CCN(Cc1ccccc1)C(=O)C1N(CCCCCCO)C(=O)C2C(C(=O)O)C3C=CC21O3 (stereo not given)	1.41 and 1.4
COc1ccc(COC(=O)NN=C2C[C@@H](O)[C@@H](O)[C@@H]3[C@@H]4C(=O)N(C(C)(C)C)C(=O)[C@@H]4CC[C@H]23)cc1	1.13
O=C1NC(=O)C2C1C=CC(C(O)c1ccc([N+](=O)[O-])cc1)N2Nc1ccc(Cl)cc1Cl (stereo not given)	0.939 and 1.21
COC(=O)C1=C(C)N(Cc2ccccc2)C2=C3C(=O)CCC[C@@H]3[C@@](O)(C(=O)OC)C(=O)N2[C@@H]1c1ccccc1	0.211 and 0.476
C[N+](C)(C)CCCCNC(=O)[C@H]1C[C@H]2C(=O)N[C@@H](CCCC[N+](C)(C)C)C(=O)N2[C@H]1c1cccc(OCCO)c1	0.973 and 1.38
C=CCN(CCCCC)C(=O)C1N(c2ccc(CCO)cc2)C(=O)C2C(C(=O)O)C3C=CC21O3 (stereo not given)	-0.465 and -0.307
CC(C)C(=O)N[C@@H]1CCCN1C(=O)C=Cc1ccccc1	1.07
C[C@@H](ON=C1[C@H]2CCn3c(=O)n(-c4ccccc4)c(=O)n3[C@H]2[C@H](O)[C@@H]2O[C@H]12)c1cn([C@H](CO)Cc2ccccc2)nn1	0.536
C=CCN1C(=O)[C@]2(O[C@H](CCn3cc(CCO)nn3)[C@@H]([Si](C)(C)c3ccc(OC)cc3)[C@@H]2C)c2cc(N3C(=O)c4cccc5cccc3c45)ccc21	1.03
COC(=O)[C@@]1(Cc2ccc(F)cc2)[C@H]2c3cc(C(=O)N4CCCC4)n(Cc4c(CO)[nH]cc(C)c4=O)c3C[C@H]2CN1C(=O)c1ccccc1	1.31 and 1.1
C=CCN(CCCCC)C(=O)C1N(c2c(Cl)cccc2CO)C(=O)C2C(C(=O)O)C3C=CC21O3 (stereo not given)	-0.506 and -0.277
C=CCN(C(=O)C1N(c2c(Cl)cccc2CO)C(=O)C2C(C(=O)O)C3C=CC21O3)C(C)(C)C (stereo not given)	0.0868 and -0.844
COC(=O)[C@@]1(Cc2ccc(OC)cc2)[C@H]2c3cc(C(=O)N(C)C)n(Cc4ccc(O)c(OC)c4)c3C[C@H]2CN1C(=O)c1ccccc1	1.32 and 1.22
C=CCN(C(=O)C1N(C(C)(C)CO)C(=O)C2C(C(=O)O)C3C=CC21O3)c1ccc(OC)cc1 (stereo not given)	0.493 and -0.364
C[N+](C)(C)CCCCNC(=O)[C@@H]1C[C@@H]2C(=O)N[C@@H](CCCC[N+](C)(C)C)C(=O)N2[C@@H]1c1cccc(OCCO)c1	1.07 and 1.16
CCCC[C@@H]1CN2[C@@H](CC[C@@H](C)[C@@H]2c2ccc(Br)cc2)C(=O)O1	0.602 and 0.965

Compound	composite z-score
CCN1C(=O)[C@H]2[C@H]3[C@H](O)[C@H](O)CC(=NOC)[C@@H]3CC[C@H]2C1=O	-0.817
C=C[C@H](OC)[C@@H](O)c1ccc(OCCO)cc1	0.604 and 0.0642
COC(=O)C1=C(C)N(Cc2ccccc2)[C@]23O[C@](C(=O)OC)(C(=O)N2[C@@H]1c1ccccc1)[C@@H](c1ccccc1)[C@@H]3C(=O)c1ccccc1	0.428 and 0.602
CCOC(=O)[C@@H]1CC=C2CC1C(=O)N1CCC[C@@H]1[C@H]2O[Si](C)(C)C(C)(C)C (stereo not given in full)	-1.69 and -0.727
CCOC(=O)[C@@H]1CC2O[C@]23C[C@@H]1C(=O)N1CCC[C@@H]1[C@H]3O[Si](C)(C)C(C)(C)C (stereo not given in full)	-1.07 and -0.585
Cc1ccc(S(=O)(=O)OC[C@@H]2CN3[C@@H](CC[C@@H](C)[C@@H]3c3ccc(Br)cc3)C(=O)O2)cc1	0.168 and 1.07
COC(=O)C1=C(C)N(Cc2ccccc2)[C@]23O[C@](C(=O)OC)(C(=O)N2[C@@H]1c1ccccc1)[C@H]1C(=O)N(c2ccccc2)C(=O)[C@H]13	1.07 and 1.09
CCOC(=O)c1ccc(NC(=O)O[C@H]2[C@H](OC(=O)Nc3ccccc3)[C@H](OC(=O)Nc3ccccc3)[C@@H](OC)O[C@@H]2CO)cc1	1.3 and 1.35
C[N+](C)(C)CCCCCCNC(=O)[C@H]1C[C@H]2C(=O)N[C@@H](CCCC[N+](C)(C)C)C(=O)N2[C@H]1c1ccc(O)cc1	1.07 and 1.41
Cc1ccc(S(=O)(=O)N[C@@H]2COC(=O)CC=C[C@@H](C)[C@@H]3C=C[C@H](O)[C@@H](COC(=O)CC=C[C@H]2C)O3)cc1	0.0077 and 0.324
CCCNC(=O)OC[C@H]1O[C@H](CCON=C(C)CCC(=O)OC[C@H]2O[C@H](C#Cc3ccccc3)C=C[C@@H]2Oc2ccc(C)cc2)C=C[C@@H]1Oc1ccc(OC)cc1	-0.861
C=CCN(CCCC)C(=O)C1N(C(C)(C)CO)C(=O)C2C(C(=O)O)C3C=CC21O3 (stereo not given)	0.111 and -0.645
C=C[C@@H](C)[C@H](O)c1ccc(O)c2ccccc12	-0.728 and -0.279
C=CCN(Cc1ccccc1)C(=O)C1N(C(C)(C)CO)C(=O)C2C(C(=O)O)C3C=CC21O3 (stereo not given)	-0.372 and 0.11
C=CC[C@H](O)c1ccc(OCCO)cc1	0.176 and 0.997
C=CCN(C(=O)C(c1cccs1)N(C(=O)/C=C\C(=O)O)c1ccc(CCO)cc1)c1ccc(OC)cc1 (stereo not given)	0.877 and -1.46
C=CC[C@@H](O)c1ccc(OCCO)cc1	-0.0171 and 0.209
C=CCN(C(=O)C1N(CCCCCCO)C(=O)C2C(C(=O)O)C3C=CC21O3)c1ccc(OC)cc1 (stereo not given)	0.786 and -1.16
COC(=O)C1=C(C)N(Cc2ccccc2)C2=C(C(=O)c3ccccc3)[C@H](c3ccccc3)[C@@](O)(C(=O)OC)C(=O)N2[C@@H]1c1ccccc1	0.672 and 0.253
Cc1ccc(S(=O)(=O)N[C@H]2COC(=O)[C@@H](C)COC(=O)[C@H](C)NC(=O)CC=C[C@H]2C)cc1	-0.132
